Experimental data published in the supplement of paper PMC11001985.
A number with no mark means an inactive call.

Compound: C#CCNC(=O)CCSSCCC(=O)NCCc1ccc(C=O)c(C=O)c1
Experiment: lysine labeling ratio R10:1 (500 µM / 50 µM probe), SILAC-ABPP in living cells; higher = lower intrinsic lysine reactivity toward the probe, active = 2 or less
Conditions: HeLa; probe concentrations 500 vs 50 µM
Method in brief: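 With forward and reverse label swaps, light and heavy SILAC HeLa cells, alive and in PBS at room temperature, were exposed to either 500 µM or 50 µM of an alkyne-tagged lysine probe bearing a disulfide link. After mixing, lysates were clicked to biotin-azide, cut with trypsin, pulled down on neutravidin, freed with DTT, alkylated and analysed on a TIMS-TOF Pro by LC-MS/MS. The per-lysine value R is the median over forward and reverse replicates of the filtered median high-probe/low-probe MS1 peptide ratio. It is capped at 20.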

UniProt Q99985, sequence (Q99985 whole entry): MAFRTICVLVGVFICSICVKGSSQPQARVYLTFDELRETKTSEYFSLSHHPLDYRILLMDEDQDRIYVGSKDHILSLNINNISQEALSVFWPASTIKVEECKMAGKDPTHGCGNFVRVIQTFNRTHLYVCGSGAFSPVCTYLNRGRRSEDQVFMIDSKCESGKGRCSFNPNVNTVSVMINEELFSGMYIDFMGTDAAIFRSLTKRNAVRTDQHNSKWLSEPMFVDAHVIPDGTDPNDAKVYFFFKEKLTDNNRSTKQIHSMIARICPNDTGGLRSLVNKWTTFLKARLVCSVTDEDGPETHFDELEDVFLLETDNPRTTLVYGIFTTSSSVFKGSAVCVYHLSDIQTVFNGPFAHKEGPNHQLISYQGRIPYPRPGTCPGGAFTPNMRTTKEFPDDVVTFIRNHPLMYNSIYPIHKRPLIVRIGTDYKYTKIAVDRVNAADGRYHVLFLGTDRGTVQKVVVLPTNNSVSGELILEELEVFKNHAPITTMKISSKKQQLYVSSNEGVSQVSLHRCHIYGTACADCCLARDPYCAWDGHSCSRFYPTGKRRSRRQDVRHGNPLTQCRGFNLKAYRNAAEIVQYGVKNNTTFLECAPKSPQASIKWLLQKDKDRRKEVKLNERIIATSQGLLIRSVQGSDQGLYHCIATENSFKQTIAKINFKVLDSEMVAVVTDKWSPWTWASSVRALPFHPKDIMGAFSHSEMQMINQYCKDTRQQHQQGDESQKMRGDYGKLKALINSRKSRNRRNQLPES
UniProt P06396, sequence (P06396 whole entry): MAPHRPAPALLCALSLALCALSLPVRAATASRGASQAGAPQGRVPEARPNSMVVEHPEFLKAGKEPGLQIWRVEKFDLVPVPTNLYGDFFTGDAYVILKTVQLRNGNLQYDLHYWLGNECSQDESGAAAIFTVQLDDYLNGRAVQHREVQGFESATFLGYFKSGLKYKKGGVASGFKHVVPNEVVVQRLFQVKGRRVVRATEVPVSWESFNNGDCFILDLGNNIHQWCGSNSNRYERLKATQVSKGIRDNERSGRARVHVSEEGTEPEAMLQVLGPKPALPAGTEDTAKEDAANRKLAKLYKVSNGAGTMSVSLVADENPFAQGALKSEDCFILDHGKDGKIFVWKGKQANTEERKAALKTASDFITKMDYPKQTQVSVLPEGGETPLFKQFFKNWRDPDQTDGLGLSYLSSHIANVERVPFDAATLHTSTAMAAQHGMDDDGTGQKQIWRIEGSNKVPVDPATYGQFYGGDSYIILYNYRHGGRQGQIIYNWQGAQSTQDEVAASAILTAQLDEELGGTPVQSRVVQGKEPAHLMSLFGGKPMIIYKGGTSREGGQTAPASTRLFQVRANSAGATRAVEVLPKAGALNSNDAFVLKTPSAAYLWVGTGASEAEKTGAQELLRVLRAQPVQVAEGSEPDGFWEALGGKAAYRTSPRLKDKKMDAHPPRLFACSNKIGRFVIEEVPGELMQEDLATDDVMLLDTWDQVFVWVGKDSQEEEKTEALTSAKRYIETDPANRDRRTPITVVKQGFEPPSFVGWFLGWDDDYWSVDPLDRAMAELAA
UniProt Q00610, sequence (Q00610 whole entry): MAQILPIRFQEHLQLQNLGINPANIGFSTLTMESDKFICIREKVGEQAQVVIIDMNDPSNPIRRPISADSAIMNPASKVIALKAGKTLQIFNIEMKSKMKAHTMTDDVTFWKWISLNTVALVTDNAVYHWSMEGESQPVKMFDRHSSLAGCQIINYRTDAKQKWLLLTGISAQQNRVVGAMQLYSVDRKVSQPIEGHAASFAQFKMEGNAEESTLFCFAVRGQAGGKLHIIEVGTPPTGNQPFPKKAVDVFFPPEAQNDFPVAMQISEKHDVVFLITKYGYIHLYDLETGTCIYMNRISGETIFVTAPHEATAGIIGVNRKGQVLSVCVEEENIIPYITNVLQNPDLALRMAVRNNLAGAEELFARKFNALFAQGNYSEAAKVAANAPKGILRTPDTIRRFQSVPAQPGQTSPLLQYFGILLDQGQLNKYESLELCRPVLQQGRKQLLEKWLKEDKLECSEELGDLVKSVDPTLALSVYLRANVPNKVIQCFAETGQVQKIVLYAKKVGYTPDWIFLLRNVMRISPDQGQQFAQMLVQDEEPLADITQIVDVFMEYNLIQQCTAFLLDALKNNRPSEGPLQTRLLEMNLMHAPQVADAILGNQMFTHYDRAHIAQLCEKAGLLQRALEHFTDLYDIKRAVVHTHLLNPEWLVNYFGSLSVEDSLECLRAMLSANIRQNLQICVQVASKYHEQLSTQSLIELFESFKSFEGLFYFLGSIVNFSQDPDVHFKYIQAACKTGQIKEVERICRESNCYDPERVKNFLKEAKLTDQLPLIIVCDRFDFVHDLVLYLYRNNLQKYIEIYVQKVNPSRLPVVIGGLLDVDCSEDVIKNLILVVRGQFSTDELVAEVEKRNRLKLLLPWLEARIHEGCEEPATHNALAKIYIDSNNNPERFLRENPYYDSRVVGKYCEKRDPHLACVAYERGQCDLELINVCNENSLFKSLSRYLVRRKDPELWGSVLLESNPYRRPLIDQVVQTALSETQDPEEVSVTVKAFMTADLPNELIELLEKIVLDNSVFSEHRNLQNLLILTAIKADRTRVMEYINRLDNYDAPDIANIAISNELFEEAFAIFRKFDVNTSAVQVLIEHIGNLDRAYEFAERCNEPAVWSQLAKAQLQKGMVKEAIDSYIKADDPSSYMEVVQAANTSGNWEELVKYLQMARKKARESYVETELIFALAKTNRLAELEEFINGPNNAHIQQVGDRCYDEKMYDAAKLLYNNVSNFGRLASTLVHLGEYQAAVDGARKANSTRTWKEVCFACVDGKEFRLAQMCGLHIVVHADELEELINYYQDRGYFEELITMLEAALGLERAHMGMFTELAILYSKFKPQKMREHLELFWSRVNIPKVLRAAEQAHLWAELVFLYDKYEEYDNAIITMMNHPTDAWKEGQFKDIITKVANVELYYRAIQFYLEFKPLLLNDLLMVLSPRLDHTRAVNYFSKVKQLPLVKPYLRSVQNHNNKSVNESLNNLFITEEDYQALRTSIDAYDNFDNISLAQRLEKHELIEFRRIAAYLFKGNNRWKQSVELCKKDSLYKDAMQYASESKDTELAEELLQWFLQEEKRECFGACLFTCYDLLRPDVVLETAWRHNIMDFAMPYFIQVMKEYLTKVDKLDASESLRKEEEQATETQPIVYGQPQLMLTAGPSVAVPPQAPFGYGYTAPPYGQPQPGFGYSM
UniProt O75882, sequence (O75882 whole entry): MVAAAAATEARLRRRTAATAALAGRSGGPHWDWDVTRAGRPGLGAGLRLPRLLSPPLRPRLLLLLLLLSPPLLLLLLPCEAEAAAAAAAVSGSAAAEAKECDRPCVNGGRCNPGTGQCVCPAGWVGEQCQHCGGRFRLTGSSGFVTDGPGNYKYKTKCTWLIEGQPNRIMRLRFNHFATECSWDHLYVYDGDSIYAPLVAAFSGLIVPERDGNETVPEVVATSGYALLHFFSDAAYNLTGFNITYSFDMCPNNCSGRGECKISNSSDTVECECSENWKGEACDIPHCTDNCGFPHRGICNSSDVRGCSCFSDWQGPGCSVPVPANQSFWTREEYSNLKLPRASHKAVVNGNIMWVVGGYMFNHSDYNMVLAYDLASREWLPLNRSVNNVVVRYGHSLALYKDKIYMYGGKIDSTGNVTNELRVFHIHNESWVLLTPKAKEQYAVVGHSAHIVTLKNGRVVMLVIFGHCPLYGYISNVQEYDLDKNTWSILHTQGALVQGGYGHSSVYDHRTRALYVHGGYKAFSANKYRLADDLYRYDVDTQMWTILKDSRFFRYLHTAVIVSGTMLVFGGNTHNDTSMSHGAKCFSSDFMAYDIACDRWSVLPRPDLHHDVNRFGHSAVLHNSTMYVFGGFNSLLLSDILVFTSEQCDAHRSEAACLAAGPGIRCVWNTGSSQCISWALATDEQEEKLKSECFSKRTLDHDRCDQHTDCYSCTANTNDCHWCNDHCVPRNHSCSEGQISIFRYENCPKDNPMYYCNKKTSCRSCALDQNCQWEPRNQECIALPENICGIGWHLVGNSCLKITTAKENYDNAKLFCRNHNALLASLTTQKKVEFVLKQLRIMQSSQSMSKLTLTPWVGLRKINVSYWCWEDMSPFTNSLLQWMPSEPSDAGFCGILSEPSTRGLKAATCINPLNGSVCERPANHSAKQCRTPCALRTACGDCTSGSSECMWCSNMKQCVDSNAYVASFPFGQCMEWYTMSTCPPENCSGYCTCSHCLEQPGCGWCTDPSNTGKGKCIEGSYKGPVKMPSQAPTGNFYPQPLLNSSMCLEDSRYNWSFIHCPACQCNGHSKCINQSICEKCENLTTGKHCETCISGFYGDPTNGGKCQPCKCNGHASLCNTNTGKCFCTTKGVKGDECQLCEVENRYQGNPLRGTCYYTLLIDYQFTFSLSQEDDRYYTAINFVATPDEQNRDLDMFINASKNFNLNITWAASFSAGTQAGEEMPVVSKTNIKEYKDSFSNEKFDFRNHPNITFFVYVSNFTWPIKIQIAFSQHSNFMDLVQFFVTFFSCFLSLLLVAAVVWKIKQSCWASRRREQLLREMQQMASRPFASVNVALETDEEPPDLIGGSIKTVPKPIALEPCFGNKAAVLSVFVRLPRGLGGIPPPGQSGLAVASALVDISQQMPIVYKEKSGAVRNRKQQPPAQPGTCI
UniProt Q9BRK5, sequence (Q9BRK5 whole entry): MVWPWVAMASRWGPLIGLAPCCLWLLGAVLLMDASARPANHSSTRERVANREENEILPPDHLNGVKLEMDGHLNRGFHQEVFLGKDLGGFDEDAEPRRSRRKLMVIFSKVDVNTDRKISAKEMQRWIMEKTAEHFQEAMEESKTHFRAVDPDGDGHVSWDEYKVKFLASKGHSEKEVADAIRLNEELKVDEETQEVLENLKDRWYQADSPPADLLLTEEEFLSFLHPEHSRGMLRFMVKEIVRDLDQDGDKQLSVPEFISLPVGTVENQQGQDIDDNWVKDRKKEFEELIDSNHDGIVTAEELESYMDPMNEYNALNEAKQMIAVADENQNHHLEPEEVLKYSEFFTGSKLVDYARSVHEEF

Row | Target | lysine labeling ratio R10:1
1 | GSN (lysine site: K239) (UniProt P06396) | 4.08
2 | MSN (lysine site: K151) (UniProt P26038) | 2.26
3 | NCL (lysine site: K449) (UniProt P19338) | 0.805 (active)
4 | SEMA3C (lysine site: K495) (UniProt Q99985) | 2.53
5 | PTPRS (lysine site: K897) (UniProt Q13332) | 2.19
6 | SDF4 (lysine site: K121) (UniProt Q9BRK5) | 1.36 (active)
7 | UniProt Q96TA1 (lysine site: K479) | 2.71
8 | EGFR (lysine site: K133) (UniProt P00533) | 1.08 (active)
9 | FAT1 (lysine site: K2553) (UniProt Q14517) | 2.67
10 | NUCB1 (lysine site: K205) (UniProt Q02818) | 4.75
11 | CLTC (lysine site: K637) (UniProt Q00610) | 2.63
12 | FASN (lysine site: K41) (UniProt P49327) | 0.712 (active)
13 | UniProt Q8WXI7 (lysine site: K12309) | 6.26
14 | CD58 (lysine site: K78) (UniProt P19256) | 8.22
15 | ATRN (lysine site: K1133) (UniProt O75882) | 1.81 (active)
16 | GPI (lysine site: K440) (UniProt P06744) | 1.78 (active)
17 | UniProt Q92729 (lysine site: K388) | 3.11
